S1P3 antag: antagonists of human S1P3 receptor. CHO S1P3 NFAT-BLA reporter, FRET fluorescence, antagonist mode. Q99500. inhibition, % at 4.98 µM. 170,000 tested, 0.27% active;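 active = inhibition above the plate cutoff, the mean inhibition of test wells on that plate plus 3 SD, cut at about 28% in these data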;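 note: cells challenged with S1P at its EC80 of 0.8 µM; blue over green emission ratio from cleaved BLA substrate after 4 h stimulation; 0% = S1P-stimulated wells and 100% = unstimulated DMSO-only wells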
RAM network inh: blocks the yeast RAM network. S. cerevisiae dse1pr::URA3 reporter, 5-FOA growth OD615, 2 d; analog-sensitive cbk1-as2 kinase mutant strain. inhibition, % at 50 µM. 190,000 tested, 1.8% active. AID 868;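 active = inhibition above a set limit, 3 SD over mean compound inhibition, cut at about 8.4% in these data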;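 note: 0% = DMSO-only wells with no growth and 100% = 10 µM 1-NA-PP1 full growth; inhibition rescues growth on 5-FOA so higher OD means more RAM inhibition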
Cl transport mod: modulates chloride dependent transport by human KCC2; 190,000 tested, 2.2% active; KCC2 cells, thallium flux FluoZin-2 fluorescence; AID 1456; Q9H2X9; B-score of Tl+ flux slope (higher = more flux/activation; lower = inhibition) at 10 µM;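 active = thallium flux slope and its plate-corrected score both differing from the plate sample mean at a set confidence after two filtering rounds, in either direction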;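 note: slope of fluorescence scaled to starting intensity during 10 to 20 s after thallium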
S1P4 antagonist: human S1P4 receptor antagonism; 220,000 tested, 0.26% active; S1P4-expressing cells, antagonist mode, reporter read-out; O95977; inhibition, % at 4.98 µM; AID 1510; in the data active = inhibition above about 29%;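 note: 0% = wells stimulated with agonist and 100% = vehicle wells without agonist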
ROMK mod: human ROMK K+ channel modulation, primary screen. B-score at 10 µM. P48048. Tet-inducible ROMK, thallium flux fluorescence; actives lie on both sides. AID 1918. 130,000 tested, 2% active;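 active = signal ratio slope over the read window, or its plate-corrected B-score, at least 3 SD from the plate mean, either direction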;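 note: B-score of the F/F0 ratio slope over 7 to 12 s after thallium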
Target sequence (P48048 whole entry, looked up): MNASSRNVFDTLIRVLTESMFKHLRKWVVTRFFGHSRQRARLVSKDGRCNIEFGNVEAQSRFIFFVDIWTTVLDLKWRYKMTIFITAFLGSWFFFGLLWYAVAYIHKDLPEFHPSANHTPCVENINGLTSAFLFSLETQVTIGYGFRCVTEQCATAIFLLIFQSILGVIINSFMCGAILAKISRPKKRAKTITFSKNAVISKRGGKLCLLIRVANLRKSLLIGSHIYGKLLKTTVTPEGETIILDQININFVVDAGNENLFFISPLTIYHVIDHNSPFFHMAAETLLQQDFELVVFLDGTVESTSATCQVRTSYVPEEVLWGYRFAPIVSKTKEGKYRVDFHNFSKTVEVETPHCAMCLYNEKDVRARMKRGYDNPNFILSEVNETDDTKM
S1P4 ag: agonists of human S1P4 receptor. O95977. S1P4-expressing cell line, agonist reporter assay. activation, % at 4.98 µM. 220,000 tested, 0.35% active. AID 1509; in the data active = activation above about 11%;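 note: 0% = DMSO vehicle and 100% = reference agonist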
ROMK hit retest: retested hit modulating human ROMK potassium channel; 3,000 tested, 54% active; normalized thallium flux (F/F0 slope) at 10 µM; shares compounds with ROMK mod; ROMK thallium flux, fluorescence ratio; active compounds read low;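 active = Flux at 10 µM at least 3 SD below or above vehicle control mean in one or both replicates; inconclusive = no clear call, values can overlap the other calls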
Starred values were filed as active, the others as inactive. Compounds with a hit are over-represented: about 5.1% of the library has one in this group of screens.

Results for O=S(=O)(NCC1CCCO1)c1cnc(Cl)c(Br)c1 (stereo not given) ?
S1P3 antag: -4; RAM network inh: 1; Cl transport mod: -0.9; S1P4 antagonist: 0; ROMK mod: 0.027; S1P4 ag: -1

How did COCCNC(=O)c1cc(-c2ccc3c(c2)OCO3)on1 do in these assays?
S1P3 antag: 6; RAM network inh: 0; Cl transport mod: 0.28; S1P4 antagonist: -6; S1P4 ag: 0; ROMK hit retest: 0.081

How did O=C1c2cccc3c(N4CCCCC4)ccc(c23)C(=O)N1c1ccccn1 do in these assays?
S1P3 antag: 25; RAM network inh: 3; S1P4 antagonist: -19; S1P4 ag: 0

Results for Cn1c(O)c(N=NC(=N)N)c2ccccc21 ?
S1P3 antag: 7; Cl transport mod: -0.01; S1P4 antagonist: -2; S1P4 ag: 0

What do the screens show for `CC/C(=C\c1oc2cc3ccccc3cc2[n+]1CC)Nc1ccccc1`?
S1P3 antag: 11; RAM network inh: -1; S1P4 antagonist: -2; S1P4 ag: 3; ROMK hit retest: 0.055*

What do the screens show for `Cn1cccc1/C=C(/C#N)C(N)=S`?
S1P3 antag: 2; RAM network inh: 2; Cl transport mod: -0.015; S1P4 antagonist: -4; ROMK mod: 0.017; S1P4 ag: 0

Results for COCc1cc(C)nc(OCC(=O)N/N=C/c2ccc(C)o2)c1C#N ?
S1P3 antag: -13; RAM network inh: 0; Cl transport mod: 1.2; S1P4 antagonist: -9; ROMK mod: 0.84; S1P4 ag: 0

Results for CCOC(=O)c1c(C)[nH]c(C)c1C(=O)COC(=O)c1cccc(S(=O)(=O)N(CC)CC)c1 ?
RAM network inh: 4; Cl transport mod: -0.99; S1P4 antagonist: -7; S1P4 ag: 0

What do the screens show for `C=CCNC(=S)NNC(=O)C(CCCC)CC(O)COCC(C)C` (stereo not given)?
S1P3 antag: -13; Cl transport mod: -0.44; S1P4 antagonist: -3; S1P4 ag: 0

How did COc1ccc(N=C2S/C(=C\c3ccc(OCC(=O)O)cc3)C(=O)N2CCc2c[nH]c3ccccc23)cc1 do in these assays?
S1P3 antag: -17; RAM network inh: 4; Cl transport mod: -0.56; S1P4 antagonist: -20; ROMK mod: 8.5*; S1P4 ag: 0; ROMK hit retest: 0.12*

Results for O=C(O)c1cccc(Cn2c(Cl)c(/C=N/NC(=O)c3cc4ccccc4cc3O)sc2=O)c1 ?
S1P3 antag: -4; Cl transport mod: -1; S1P4 antagonist: -6; ROMK mod: 0.3; S1P4 ag: 0

What do the screens show for `CC1=Nc2ccccc2N=C(NC(=O)CN2CCN(c3ccccc3)CC2)C1c1ccccc1` (stereo not given)?
S1P3 antag: -2; RAM network inh: 2; Cl transport mod: -0.084; S1P4 antagonist: 4; ROMK mod: 3.2*; S1P4 ag: 0; ROMK hit retest: 0.084

Results for CC(=O)Nc1cccc(C(=O)/C=C/c2ccc(N(C)C)cc2)c1 ?
S1P3 antag: 1; RAM network inh: 1; Cl transport mod: -2.6; S1P4 antagonist: 24; ROMK mod: -3.7*; S1P4 ag: 2; ROMK hit retest: 0.048*

Results for C=C(C)CNC(=S)N/N=C(\C)c1ccc(OC)cc1 ?
S1P3 antag: 2; RAM network inh: 1; Cl transport mod: 3.4; S1P4 antagonist: 17; S1P4 ag: 0

Results for C=CCSc1nnc(C)c(/C=C/Nc2ccc(Cl)cc2)n1 ?
S1P3 antag: -2; RAM network inh: 1; Cl transport mod: -0.79; S1P4 antagonist: -15; ROMK mod: -3*; S1P4 ag: 0; ROMK hit retest: 0.046*

What do the screens show for `CC(C)(C)c1cc(C(=O)NNc2cccc(Cl)c2)n(Cc2ccccc2)n1`?
S1P3 antag: -1; Cl transport mod: -0.43; S1P4 antagonist: 26; S1P4 ag: -2; ROMK hit retest: 0.057*

Results for Cc1ccc(S(=O)(=O)N(c2ccc(Br)cc2)C2C=CS(=O)(=O)C2)cc1 (stereo not given) ?
S1P3 antag: 4; RAM network inh: 4; Cl transport mod: 0.61; S1P4 antagonist: 6; ROMK mod: 0.96; S1P4 ag: 0

What do the screens show for `N#Cc1c(NC(=O)CSc2nnc(-c3ccncc3)n2CC2CCCO2)sc2c1CCCC2` (stereo not given)?
S1P3 antag: 12; RAM network inh: 1; Cl transport mod: 0.69; S1P4 antagonist: 4; ROMK mod: 0.14; S1P4 ag: 1

What do the screens show for `O=S1(=O)CC2SC(=S)N(Cc3ccccc3)C2C1` (stereo not given)?
S1P3 antag: -8; Cl transport mod: 0.19; S1P4 antagonist: -2; S1P4 ag: 0

What do the screens show for `Clc1nssc1=Nc1ccc(Br)cc1`?
S1P3 antag: -2; RAM network inh: 2; Cl transport mod: -0.97; S1P4 antagonist: -8; ROMK mod: 0.017; S1P4 ag: 1

Results for CN(CC(=O)Nn1cnnc1)S(=O)(=O)c1ccccc1 ?
RAM network inh: 0; S1P4 antagonist: -9; ROMK mod: 1.1; S1P4 ag: -2

How did COc1ccc(N=C2O/C(=C/c3sc(=S)n(CC4CCCO4)c3O)N=C2C#N)cc1 (stereo not given) do in these assays?
S1P3 antag: -1; Cl transport mod: -2; S1P4 antagonist: -5; S1P4 ag: 0; ROMK hit retest: 0.055*

Results for CC(NC(=O)C1CCN(S(=O)(=O)c2cnc[nH]2)CC1)c1ccccc1 (stereo not given) ?
S1P3 antag: -11; RAM network inh: 0; Cl transport mod: 0.77; S1P4 antagonist: -10; ROMK mod: 0.81; S1P4 ag: -1

Results for C/C=C(\C)C(=O)NNC(=O)c1sc(-c2ccccc2)nc1C ?
S1P3 antag: 5; Cl transport mod: 1.5; S1P4 antagonist: -3; S1P4 ag: 1

Results for CCOc1ccc(-c2cc(C(=O)OC)nc3c2c(=O)n(C)c(=O)n3C)cc1 ?
S1P3 antag: 0; Cl transport mod: 1.3; S1P4 antagonist: 7; ROMK mod: 1.8; S1P4 ag: 0

What do the screens show for `Cc1ccc(NC(=S)N(CCCN2CCCC2)Cc2cccn2Cc2ccc(Cl)cc2)cc1C`?
S1P3 antag: 14; RAM network inh: 5; Cl transport mod: 0; S1P4 antagonist: 6; ROMK mod: -2.8*; S1P4 ag: -1; ROMK hit retest: 0.062*

What do the screens show for `COc1ccc2cc(C(=O)NCc3ccco3)c(=O)oc2c1`?
S1P3 antag: 1; RAM network inh: 2; Cl transport mod: -0.11; S1P4 antagonist: -14; S1P4 ag: 1

What do the screens show for `C[C@H](O)CC1=C[C@H](O)[C@@H](C)OC1=O`?
S1P3 antag: 3; RAM network inh: 2; Cl transport mod: 0.37; S1P4 antagonist: -8; S1P4 ag: -1

Source: PubChem
